In paper PMC4336329 (PLoS ONE, 2015):
Out of some 310,000 compounds screened, about 14,000 (4.5%) showed an effect of 50% or more. The effect is printed as a negative number. This is one part of a sample in which strong results are shown more often than they occur.

target: human ether-à-go-go-related gene (hERG) potassium channel (human, UniProt Q12809); assay: primary screen, population patch clamp on CHO cells stably expressing hERG; higher = less effect of the substance
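Note: peak tail current of the secondary pulse compared with the same well before compound.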

human ether-à-go-go-related gene (hERG) potassium channel, sequence (Q12809 whole entry, looked up): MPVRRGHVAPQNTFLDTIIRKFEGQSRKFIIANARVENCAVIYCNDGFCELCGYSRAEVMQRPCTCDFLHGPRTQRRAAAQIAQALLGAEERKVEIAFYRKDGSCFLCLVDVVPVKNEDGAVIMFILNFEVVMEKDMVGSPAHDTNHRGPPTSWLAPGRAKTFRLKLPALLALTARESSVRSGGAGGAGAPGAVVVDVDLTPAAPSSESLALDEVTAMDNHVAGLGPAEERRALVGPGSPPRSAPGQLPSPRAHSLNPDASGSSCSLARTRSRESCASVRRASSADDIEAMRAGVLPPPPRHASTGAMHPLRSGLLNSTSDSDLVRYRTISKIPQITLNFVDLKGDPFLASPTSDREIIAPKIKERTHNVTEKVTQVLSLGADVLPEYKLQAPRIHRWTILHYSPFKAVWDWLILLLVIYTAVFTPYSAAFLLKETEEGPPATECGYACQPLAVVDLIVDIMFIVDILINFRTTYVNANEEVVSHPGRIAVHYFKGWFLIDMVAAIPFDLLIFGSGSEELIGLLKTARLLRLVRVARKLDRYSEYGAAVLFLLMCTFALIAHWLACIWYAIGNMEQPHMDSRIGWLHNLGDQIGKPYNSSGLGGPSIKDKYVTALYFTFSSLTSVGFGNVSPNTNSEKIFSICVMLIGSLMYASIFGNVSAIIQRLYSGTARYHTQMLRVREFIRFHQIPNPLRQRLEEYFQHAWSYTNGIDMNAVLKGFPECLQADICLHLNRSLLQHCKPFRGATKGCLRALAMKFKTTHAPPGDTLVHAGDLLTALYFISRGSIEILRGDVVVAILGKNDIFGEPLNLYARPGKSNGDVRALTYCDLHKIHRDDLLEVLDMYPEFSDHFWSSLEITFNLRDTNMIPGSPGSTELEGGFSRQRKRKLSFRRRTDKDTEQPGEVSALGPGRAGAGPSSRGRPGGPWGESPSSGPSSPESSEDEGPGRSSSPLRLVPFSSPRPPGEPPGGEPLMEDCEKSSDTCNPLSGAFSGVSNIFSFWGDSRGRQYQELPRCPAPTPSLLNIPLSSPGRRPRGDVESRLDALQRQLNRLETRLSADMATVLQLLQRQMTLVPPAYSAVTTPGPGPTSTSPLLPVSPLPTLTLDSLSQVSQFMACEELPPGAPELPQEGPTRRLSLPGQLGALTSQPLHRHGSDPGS

Compound | hERG current change (%, negative = inhibition) at 10uM
COc1cccc(N2CCN(CC(=O)NCc3ccccc3)CC2)c1 | -5.53%
O=C(Nc1ccccc1)N1CCN(Cc2ccc(Cl)cc2)CC1 | -33.8%
COC(=O)C(C)Sc1ccc2nnc(-c3ccccc3)n2n1 (centres unmarked) | -30.8%
Cc1ccc(NCc2nnc(SCC(=O)Nc3cccc(O)c3)n2CC2CCCO2)c(C)c1 (centres unmarked) | -68.2%
CCC(Cc1ccccc1)NC(=O)/C=C/c1ccco1 (centres unmarked) | 9.2%
COc1ccccc1C(=O)NCC(=O)OCC(=O)c1ccc2c(c1)-c1ccccc1C2 | -0.208%
C/C=C(\C)C(=O)OC1C(C)=C2C(C1OC(=O)CCCCC)C(C)(OC(C)=O)CC(OC(=O)CCC)C1(O)C2OC(=O)C1(C)O (centres unmarked) | -6.49%
O=C(c1ccc(F)cc1)N1CCCC(c2nc(-c3ccncc3)no2)C1 (centres unmarked) | -65.6%
OCCC1CN(Cc2ccon2)CCN1Cc1ccccc1 (centres unmarked) | 9.42%
Cc1ccc(Cl)cc1N1CCN(C(=O)C2CCN(S(=O)(=O)c3cccnc3)CC2)CC1 | -46%
Cc1ccc(Cn2nnnc2CN2CCC(n3nnc4ccccc43)CC2)cc1.Cl | -53.9%
CCOC(=O)N1C=CC=C[C@@H]2[C@@H](N3C(=O)c4ccccc4C3=O)C(=O)N21 | 0.941%
COCCNC(=O)c1cc(-c2ccccc2)nn1CC1CC(c2cccc([N+](=O)[O-])c2)=NO1 (centres unmarked) | -50.6%
O=C(N/N=C/c1ccccn1)c1cccc(NC(=O)c2ccccc2Cl)c1 | -4.9%
C=CCSc1nc2c(c(-c3ccsc3)c1C#N)CN(C)CC2 | -65.2%
CCOc1cc(C(=O)N(C)CC(=O)Nc2cccc(F)c2)ccc1OCC(=O)N1CCCCC1 | -14.1%
COC1CCN(C(=O)c2ccc(OC3CCN(CCc4ccccc4)CC3)cc2)CC1 | -29.8%
CCOc1ccc(C(=O)N2CCc3cc(OC)c(OC)cc3C2)cc1OCC | 2.45%
O=C(O)C1Cc2ccccc2-c2ccccc2C1 | 20.1%
COc1ccc(CCNC(=O)c2ccc(CN3CCC(Cc4ccccc4)CC3)cc2)cc1OC | -67.9%
O=C(c1cc(=O)[nH]c2ccccc12)N1CCN(c2ccc([N+](=O)[O-])cc2)CC1 | -65.1%

Compound | hERG current change (%, negative = inhibition) at 10uM
CN(CC(=O)Nc1cccnc1)S(=O)(=O)c1ccc(Br)cc1 | -21.3%
Cc1ccc(CNC(=O)CSc2ccsc2[N+](=O)[O-])cc1 | -4.87%
CCOc1ccc(-n2c(C)cc(C(=O)NS(=O)(=O)c3ccc(C)cc3)c2C)cc1 | -32.3%
NC(=O)CCCn1c(C(=O)c2cc(Cl)c(N)c(Cl)c2)c2ccc(C(F)(F)F)cc2[n+]1[O-] | -41.1%
CCOC(=O)CSc1nnc(-c2ccoc2C)n1-c1ccc(C)cc1 | -19.3%
O=C(NCCc1ccccn1)C1CCCN(S(=O)(=O)Cc2ccccc2)C1 (centres unmarked) | 9.26%
Cc1ccc(CCNC(=O)C2CCN(c3nn4c(=O)cc(C)nc4s3)CC2)cc1 | -33.4%
Cc1cc([N+](=O)[O-])nn1CC(=O)NCc1ccccc1 | 24.2%
COC(=O)C[C@H]1c2cc(C(F)(F)F)ccc2S(=O)(=O)N1c1ccc(N(C)C)cc1 | -20.9%
Clc1ccc(-c2cnc3n2CCCCC3)cc1 | -46.4%
COc1ccc(OC)c(/C=N/NC(=O)CCc2n[nH]c(=O)[nH]c2=O)c1 | 4.8%
O=C1CC(N2CCN(c3ccccn3)CC2)C(=O)N1c1ccc(Cl)cc1 (centres unmarked) | 4.46%
Cl.OCCNc1nc(Nc2cccc(O)c2)nc2ccccc12 | -23.8%
Cn1nnc2cc(C(=O)N3CCN(c4ccccc4)CC3)ccc21 | -3.95%
COc1cc2ccccc2cc1C(=O)N(CCN(C)C)c1nc2c(C)cccc2s1.Cl | 19.2%
CCN(CC)CCN(Cc1cc2cc(C)c(C)cc2[nH]c1=O)C(=S)NCc1ccco1 | -52.8%
COc1ccccc1CC(=O)Nc1c[nH]c(=O)[nH]c1=O | 38.8%
CC(=O)N1CCC(c2c[nH]c3ccccc23)CC1 | 5.87%
CCn1c(=O)c2ccccc2n(Cc2cccc(C)c2)c1=O | 3.93%
COc1ccc(-c2cnc(SCCNC(=O)c3ccc4c(c3)OCO4)[nH]2)cc1 | -5.44%
O=C(Cc1ccc(Cl)c(Cl)c1)OCC(=O)c1ccc[nH]1 | -24.9%

Compound | hERG current change (%, negative = inhibition) at 10uM
COc1ccc(CCNC(=O)C(=O)NCC2CCCO2)cc1OC (centres unmarked) | 3.13%
O=C(O)C(=O)O.O=C(c1ccc(F)cc1)N1CCN(C2CC3CCC2C3)CC1 (centres unmarked) | -2.85%
Cc1cc(Br)ccc1OCC(=O)N1CCCCCC1 | -12.1%
Nc1nccnc1C(=O)OCC(=O)c1ccc[nH]1 | -0.119%
CC(C)N1CCN(Cc2ccc3c(c2)OCCO3)CC1CCO (centres unmarked) | 3.63%
COc1cc([N+](=O)[O-])c(C(=O)N2CCOCC2)c([N+](=O)[O-])c1 | 7.66%
O=C(N/C(=C/c1ccccc1Cl)C(=O)N1CCCC1)c1ccccc1 | -5.15%
COc1ccc(CC(=O)NC(C)CCc2ccccc2)cc1 (centres unmarked) | 5.43%
CSCC(=O)N1CCCC(CO)(CCCc2ccccc2)C1 (centres unmarked) | -4.78%
O=S(=O)(NCCN1CCCC1)c1ccc(Br)cc1 | -8.08%
Cc1ccc(C2=NN(S(C)(=O)=O)C(c3ccc4c(c3)OCO4)C2)cc1 (centres unmarked) | -2%
O=C(COc1cccc(-n2cnnn2)c1)Nc1ccc([N+](=O)[O-])cc1 | -43.6%
Fc1cccc(CN2CCN(c3nc4nonc4nc3NC3CC3)CC2)c1 | -10.3%
CCN(Cc1ccccc1)C(=O)COC(=O)CNC(=O)c1ccc(C)s1 | 1.42%
CCC(C(=O)OCCN(CC)CC)c1ccccc1.O=C(O)CC(O)(CC(=O)O)C(=O)O (centres unmarked) | 4.45%
COc1cc(CN2CCCC(C(=O)N3CCc4ccccc4C3)C2)cc(OC)c1OC (centres unmarked) | -62%
COc1ccc(OCC(=O)NCc2ccc(Cl)cc2)cc1 | 1.55%
CCS(=O)(=O)N1CCC(C(=O)NCc2cccnc2)CC1 | -11.7%
Cc1c(NC(=O)CN2CCN(c3ccc(O)cc3)CC2)c(=O)n(-c2ccccc2)n1C | 21%
CS(=O)(=O)Nc1ccc(C2=NN(S(=O)(=O)c3ccccc3)C(c3cccs3)C2)cc1 (centres unmarked) | -70.3%
COc1ccc(C(CC(=O)N2CCOCC2)c2c(OC)cc(OC)c3c(-c4ccccc4)cc(=O)oc23)cc1 (centres unmarked) | 12%

Compound | hERG current change (%, negative = inhibition) at 10uM
Cc1ccc(NC(=O)CSCC(=O)NC2(C)CCS(=O)(=O)C2)cc1 (centres unmarked) | 5.44%
COc1ccc(S(=O)(=O)N2CCC(C(=O)NCc3cccc(OC)c3)CC2)cc1 | -17.4%
Cl.O=C(CCN1C(=O)c2ccccc2S1(=O)=O)N1CCN(c2ccccc2)CC1 | 2.96%
Cc1ccc2c(CC(=O)OC(C)C(=O)Nc3ncc(Cl)cc3Cl)coc2c1 (centres unmarked) | -28.2%
Cc1cc(NC2CCCCC2)n2c(n1)nc1ccccc12 | -55.1%
Cc1cccc(C(=O)N2N=C(c3ccc(NS(C)(=O)=O)cc3)CC2c2cccs2)c1 (centres unmarked) | -8.44%
CCn1cc(CNC(=O)/C=C/c2ccc([N+](=O)[O-])cc2)cn1 | -33.6%
CC(Sc1nnc(C2CC2)n1C1CC1)C(=O)Nc1cccc(S(=O)(=O)N(C)C)c1 (centres unmarked) | -19.5%
COC(=O)c1cc(OC)c(OC)cc1NC(=S)N1CCN(Cc2ccccc2)CC1 | 6.28%
Cc1ccc(NC2CCCN(C(=O)c3snnc3C)C2)cc1C (centres unmarked) | 0.46%
Cc1nc2nc(C)c(CCC(=O)N3CCN(c4ccccc4)CC3)c(C)n2n1 | -56.2%
COC(=O)c1ccc(N2CCN(S(=O)(=O)c3ccccc3)CC2)c([N+](=O)[O-])c1 | -14.1%
CCOC(=O)c1[nH]ncc1CN1CCCC(C(=O)c2cccc(OC(C)C)c2)C1 (centres unmarked) | -42.1%
CCN(Cc1ccccc1)C(=O)CCS(=O)(=O)c1cc2c(cc1Cl)NC(=O)CO2 | -50.7%
COc1ccc(-c2[nH]ncc2/C=N/NC(=O)c2cccc([N+](=O)[O-])c2)cc1OC | -62.1%
COc1ccc(Cc2nnc(NC(=O)Nc3ccc(C)cc3)s2)cc1OC | 10.2%
Cc1ccc(C(C)C)c(OCCn2ccnc2C)c1.O=C(O)C(=O)O | -35.1%
CCOc1cccc(N2C(=O)CC(N3CCN(c4nc5ccccc5s4)CC3)C2=O)c1 (centres unmarked) | 5.09%
Cc1ccc(C(=O)NCCNC(=O)c2ccc(C)nc2)cc1 | 5.21%
CC(=O)N1CCN(CC(=O)Nc2ccccc2C(=O)NCc2ccc(C)cc2)CC1 | -25.4%
